Reference: the supplement of paper PMC6555819

What was measured:
Assay in all cases: PBM binding z-score (relative to random genomic background probes); higher = stronger binding; sequences stand for … in GC…GCGATTGACAGCGTAGAATGAAGG
[1] = system: RARb homodimer (NR concentration 270 nM)
Procedure, shortened: (§1)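 Custom Agilent 4×180K protein-binding microarrays carried double-stranded probes, each with a 34-nt variable region. These regions held direct-repeat seeds, single-nucleotide variants, half-site ablations and random human genomic background sequences. Ligand-free nuclear receptor dimers were incubated on the arrays for 1 h, antibodies against each partner (one per run) detected binding, and scanned fluorescence was regression-normalized. Binding z-scores take the random background probes as reference.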

[2] = system: RARg:RXRa (NR concentration 270 nM, RXRa partner concentration 90 nM)
Procedure, shortened: as §1

[3] = system: RARg homodimer (NR concentration 270 nM)
Procedure, shortened: as §1

[4] = system: RXRa DBDmut IVT, anti-RXR (DBD mutation: RXRa K156A/R161A, NR concentration 90 nM)
Procedure, shortened: as §1

[5] = system: RXRa homodimer (NR concentration 180 nM)
Procedure, shortened: as §1

[6] = system: THRa:RXRa (NR concentration 90 nM, RXRa partner concentration 90 nM)
Procedure, shortened: as §1

[7] = system: THRa homodimer (NR concentration 90 nM)
Procedure, shortened: as §1

[8] = system: VDR:RXRa (NR concentration 270 nM, RXRa partner concentration 90 nM)
Procedure, shortened: as §1

[9] = system: VDR homodimer (NR concentration 270 nM)
Procedure, shortened: as §1

Sequence	PBM binding z-score [1]	PBM binding z-score [2]	PBM binding z-score [3]	PBM binding z-score [4]	PBM binding z-score [5]	PBM binding z-score [6]	PBM binding z-score [7]	PBM binding z-score [8]	PBM binding z-score [9]
CTCCAAAGGTCGGTTGAGGTGAGTATACGGATAA	2.61	2.87	2.9	0.951	2.46	5	1.56	2.42	0.508
CCTTACGGTTCACTGACAGGTTATAGCATTTGGA	1.26	3.49	0.922	3.31	2.05	1.53	0.708	2.6	2.95
CCTACTGGGCCAAGGTCATTGCTCAGTCAAAGCA	3.23	3.53	2.97	1.25	2.85	3.42	2.02	3.19	3.2
AGTCAAAGTTCATCTTGGTAACGTAAGATATGCT	4.03	5.43	5.84	4.52	4.52	2.03	-0.478	4.41	4.88
CCTAGTTGGTCAGGGGGTCACACACCGGATATGA	4.05	5.83	4.22	0.886	6.18	3.88	2.28	4.94	3.16
CGAACTAGGTCAAAGGCCAGTGAAAGGCGACGTA	3.16	4.37	4.81	1.49	3.62	2.42	0.00822	1.74	-0.206
CGTCTAAGTTCAAGGTAACGTAACAGAAAGCAGC	2.51	3.53	4.06	4.62	2.82	3.09	2.02	3.43	3.41
GATTACGGGTCAAAGGTTATAGCATGAATAGAAT	3.44	7.12	4.85	2.27	9.48	3.95	0.146	5.82	1.64
CGAACTACGTCACCAGGACAGTGAAGAGGTTGGA	0.196	0.119	0.277	-0.206	0.256	1.27	0.657	-0.211	0.0213
TGACTGAGGTTAAAGATCAGGGAACGTGGCGTCG	0.864	2.39	1.35	0.903	3.77	2.41	0.422	1.69	0.537
TTACAAAGGTGAGCTGAGGTCGTTGATCCAACTC	2.56	2.97	2.69	0.365	2.51	4.84	1.73	5.58	2.57
ACTAGTTGGTCAGCTGAGGTCACACTCAATTCGG	4.47	3.93	4.09	1.5	3.92	5.01	4.85	4.54	3.27
CAAACTAGGTCAAAGGTCAAAGTTGAGCCAACCA	5.46	9.07	7.7	3.35	10.5	4.95	1.92	6.85	3.15
AGTCAAAGTTCACGACGAGGTAACGTAAAGCACG	4.35	6.88	6.88	4.21	5.95	4.41	1.36	5.05	3.96
TAGCCTAGGTCATGGGCCTGTATACCACGCGAAC	3.34	4.47	4.67	0.485	3.9	3.23	1.31	1.98	0.584
AGTCAAAGTTCATCTGGGTAACGTAAGATATGCT	4.07	5.32	5.48	4.78	4.42	2.82	0.135	4.96	4.81
CATCCAAGGTCAAAGGTCAGTGAAGAGATGACGG	5.65	8.8	7.95	4.08	10.2	4.93	2.74	6.71	4.15
CCTTACAGGTCACGAGGTTATAGCACGACGAGCG	4.51	6.3	6.12	2.77	6.64	3.98	1.85	5.04	2.48
CGAATTAGGTCACCAGGACAGTGAAGAGGTTGGA	3.77	4.66	5.28	1.56	3.42	3.98	2.96	2.06	0.575
TCGAGTAGGTTACAGGGGCATTCAGGGATGAAGA	1.64	1.1	0.679	0.69	1.29	2.65	0.735	1.67	1.42
CGAACTAGGTCAGCAGGACAGTGAAGAGGTTGGA	2.84	2.91	3.91	0.0956	1.51	2	0.264	0.428	-0.272
ACTCGGAGGATAAAGGTCAGAGCTACGCCAGTGA	3.89	4.72	4.44	0.655	4.43	2.69	0.203	2.36	0.801
ATAGGTAGGTTAGGGTCATTCAGAAAGTAGGGAA	3.99	4.32	4.06	2.36	5.28	4.76	3.77	5.05	4.51
CTATGTAGGTTAAGGGGGTAATTCAGTTTGAAAG	1.84	2.06	1.59	1.27	1.95	2.44	1.35	3.5	1.41
CCGAGTAGGTTACCAGGGGGCATTCAGTGCGAAT	2.4	2.93	2.52	0.717	2.06	3.68	0.758		3.64
AGATTGAGGTTACCAAAGATCAGGGAAACGCTTG	0.91	2.15	1.94	1.36	2.81	2.91	1		0.381
CCGAGTAGGTTACGAGGGGGCAATCAGTGCGAAT	2.19	3.42	2.54	1.02	2.13	3.65	0.431	4.72	2.8

Sequence	PBM binding z-score [1]	PBM binding z-score [2]	PBM binding z-score [3]	PBM binding z-score [4]	PBM binding z-score [5]	PBM binding z-score [6]	PBM binding z-score [7]	PBM binding z-score [8]	PBM binding z-score [9]
CTATGTAGGTTAAGGGGGTCATACAGTTTGAAAG	3.95	5.39	4.06	2.32	6.26	4	2		5.41
CGTCAAAGTTCAACTAAGTTAACGTAAAGCACGC	4.02	5.7	6.78	4.7	5.2	4.32	0.349		3.74
CCTTACGGGTCAAGGTTATACCACGGGTGGTACG	3.44	4.96	4.75	0.758	5.09	2.97	0.619		1.65
CGAACTAGGTCAAAGGGCAGTGAAAGGCGACGTA	3.46	5.34	4.91	1.65	5.31	3.11	0.218		0.354
CGAACTAGGTCACGAGGACAGTGAAGAGGTTGGA	3.75	4.91	5.66	1.48	3.85	3.84	2.61	2.75	0.957
CCGAGTAGGTTGCGAGGGGGCATTCAGTGCGAAT	1.77	1.99	1.28	1.58	1.27	3.09	0.684	4.26	3.23
TTACCAAAGTGAAAGGTCGTTGATGCACGCCTTG	1.87	1.64	1.01	0.293	2.65	1.34	-0.34		1.41
CTTTACGGGTCAAGGTTATAGCACGGGTGGTACG	3.7	5.18	5.01	1.93	5.61	3.26	1.1		1.77
CGAACTAGGTCATCAGGACAGTGAAGAGGTTGGA	3.22	4.14	4.73	1.67	2.99	3.38	1.97		0.876
CGAACTAGGTCAAATGACAGTGAAAGGCGACGTA	2.7	4.37	4.97	2.03	3.11	2.6	0.29		0.337
ATATGTAGGTTAGGGTCATACAGAAAGTAGGGAA	3.48	4.25	3.47	2.26	5.6	4.1	3.09		3.03
CCGACTGGGGCAAAGGTTACGATACTCAGTACGA	2.03	3.68	1.78	0.541	3.62	1.81	-0.139	1.61	-0.301
ATATGTAGGTTATCGGGTCATTCATTTTGCGCAT	3.18	3.28	2.49	1.65	3.49	3.53	2.79		3
ATATATAGGTTAGGGTCATTCAGAAAGTAGGGAA	3.6	4.24	3.75	2.67	5.33	4.11	3.76	4.75	3.95
TCGAGTAGGCTACGGGGGCATTCAGGGATGAAGA	1.01	1.2	0.904	0.682	1.13	3.63	0.228		2.66
CGAACCAGGTCAAAGGACAGTGAAAGGCGACGTA	2.94	4.32	4.33	2.36	3.81	3.21	1.24		1.15
CGAACTAGGTCACCAGGACAGTAAAGAGGTTGGA	3.58	4.57	5.2	1.79	3.38	3.29	1.86		0.977
CCTTGCGGGTCACTGACAGGTTATAGCATTTGGA	2.97	5.46	4.17	1.77	4.49	2.8	0.354		0.664
ACTAGCAGGCCAAGAGTCACTCAAGATTAGTCCG	0.0309	0.304	0.413	-0.426	0.599	0.162	-0.533		-0.0236
CTATGTAGGTTAAGGGGGTCATTAAGTTTGAAAG	3.65	4.97	3.44	2.43	5.43	3.79	2.03		6.07
ATATGTAGGTGAAGGGTCATTCAGGTTGGTTCGC	3.76	4.77	3.15	2.06	5.6	3.55	1.35	5.46	4.34
CCGATTAGGTTACGAGGGGGCATTCAGTGCGAAT	2.56	3.12	2.54	1.96	1.52	3.91	1.57		2.8
GCTTACGGGTCAAAGGTTATAGTATGAATAGAAT	3.5	6.8	4.72	2.7	9.39	3.99	0.429		1.88
CCTAGCAGGCCAGGGTCACCCAAGCATTTCGCTT	3.34	3.95	2.98	-0.0851	4.34	3.44	1.71		1.35
ATATGTAGGTTCGGGTCATTCAGAAAGTAGGGAA	2.51	2.82	2.25	2.71	3.45	3.7	2.82		4
CCTACTGGGCCATTAAGAGGTCATTGATCATATG	3.96	3.93	2.81	1.02	3.74	3.23	1.49	3.95	2.79
AGTCAAAGTTCAGTAGGTAACGTAAGATTCAGCT	3.15	3.74	4.28	3.23	2.08	0.91	-0.604	2.4	2.23
